Compounds with a hit are over-represented: about 9.3% of the library has one in this group of screens.
Rab9 promoter act – qHTS Assay for Rab9 Promoter Activators; Potency, µM (highest dose often 9.22 µM), actives largely listed as activators; 320,000 compounds, 2.8% hits; AID 485297, 2010; Huh7 Rab9 promoter-luciferase reporter, luminescence, 24 h; further: nearly all actives have a fitted effect of over 60% in size
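Promoter activation is measured as luciferase luminescence in Huh7 cells stably transfected with a Rab9 promoter–luciferase construct, following 24 h compound exposure at 37 °C and 10 min reagent incubation at ambient temperature.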
ELG1 DNA repair – qHTS screen for small molecules that inhibit ELG1-dependent DNA repair in human embryonic kidney (HEK293T) cells expressing luciferase-tagged ELG1; AID 504467, 2011; HEK293T ELG1-luciferase reporter, luminescence, 16 h; DNA damage induced by 5-fluorouridine; Potency, µM (top dose mostly 46.1 µM), usual class: inhibitors; 330,000 compounds, 2.3% hits; further: nearly all actives have a fitted effect of over 55% in size
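HEK293T cells expressing luciferase-tagged ELG1 (2,000/well) received 5-Fluorouridine plus compound or DMSO for 16 hr at 37 °C. Luciferase was read by ONE-Glo luminescence after 30 min at room temperature.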
ELG1 genotox – qHTS screen for small molecules that induce genotoxicity in human embryonic kidney (HEK293T) cells expressing luciferase-tagged ELG1 | HEK293T ELG1-luciferase reporter, luminescence, 16 h | Potency, µM (highest dose often 46 µM), hits mostly activators | 330,000 compounds, 1.3% hits | AID 504466, 2011; further: nearly all actives have a fitted effect of over 60% in size
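Luminescence read-out: rising ELG1-luciferase signal, reflecting elevated ELG1 protein under genetic stress, flags genotoxic compounds. Cells were treated for 16 hr at 37 °C before ONE-Glo detection.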
NPC1 prom act – qHTS Assay for NPC1 Promoter Activators | Huh7 NPC1 promoter luciferase reporter, 24 h | Potency, µM (titrated, usually from 9.22 µM), actives largely listed as activators | 320,000 compounds, 2.4% hits | AID 485313, 2010; further: nearly all actives have a fitted effect of over 60% in size
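Luminescence read-out of NPC1 promoter-driven luciferase in stably transfected Huh7 cells; compounds delivered in DMSO and left 24 h at 37C, 5% CO2, qHTS titration format.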
SMN2 splice enh – qHTS Assay for Enhancers of SMN2 Splice Variant Expression. 210,000 compounds, 2.8% hits. Potency, µM (top dose mostly 46.1 µM), most hits filed as activators. AID 1458, 2008. HEK293 SMN2-luciferase splicing reporter, luminescence, 30-36 h; further: nearly all actives have a fitted effect of over 55% in size
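HEK293 cells carry an SMN2 minigene-luciferase reporter in which exon 7 inclusion puts luciferase in frame. Cells were seeded at 2000 cells/well, attached for 10-12 hours, then exposed to compounds for 30-36 hours at 37C before ONE-Glo luminescence.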
FLuc counter – qHTS profiling assay for firefly luciferase inhibitor/activator using purifed enzyme and Km concentrations of substrates (counterscreen for miR-21 project). 360,000 compounds, 6.9% hits. purified FLuc, Km substrates, luminescence inhibition. AID 588342, 2011. Luciferin 4-monooxygenase (Photinus pyralis), P08659. Potency, µM (highest dose often 57.5 µM), usual class: inhibitors; further: nearly all actives have a fitted effect of over 55% in size
Target sequence (P08659 whole entry, looked up): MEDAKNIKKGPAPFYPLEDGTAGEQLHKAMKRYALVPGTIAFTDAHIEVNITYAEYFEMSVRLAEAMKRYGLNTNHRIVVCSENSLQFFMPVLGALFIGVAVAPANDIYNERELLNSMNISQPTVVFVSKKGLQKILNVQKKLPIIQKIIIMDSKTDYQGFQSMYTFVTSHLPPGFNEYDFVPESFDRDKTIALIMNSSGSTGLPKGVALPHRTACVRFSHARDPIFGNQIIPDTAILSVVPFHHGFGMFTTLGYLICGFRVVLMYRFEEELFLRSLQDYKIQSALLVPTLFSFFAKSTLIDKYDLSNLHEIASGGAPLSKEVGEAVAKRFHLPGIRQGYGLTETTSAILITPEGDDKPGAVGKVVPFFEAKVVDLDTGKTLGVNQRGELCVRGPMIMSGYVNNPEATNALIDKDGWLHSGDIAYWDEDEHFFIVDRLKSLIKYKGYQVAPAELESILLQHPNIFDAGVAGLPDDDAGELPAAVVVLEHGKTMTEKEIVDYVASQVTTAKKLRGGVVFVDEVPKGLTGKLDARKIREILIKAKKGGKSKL
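Biochemical qHTS of compounds, final roughly 60 µM downward over six points, against 10 nM purified firefly luciferase using Km concentrations of substrates (10 uM D-luciferin, 10 uM ATP) in Tris acetate pH 7.5 buffer; luminescence output.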
Each line names hits and unclear results; the compound was inactive in the other large screens. The call rests on the fitted dose curve; in most records, active means well fitted curve in the direction sought with a large enough effect; inconclusive means small, poorly fitted or top-dose-only effect, or another doubt; inactive means no such curve, though single readings can be large; an effect the other way counts as inactive or inconclusive.

COc1ccc(C2CC(=O)N(CC(=O)Nc3ccc(C(F)(F)F)cc3)c3ccccc3S2)cc1 (configuration not stated)	FLuc counter 11µM (no result: Rab9 promoter act, ELG1 DNA repair, ELG1 genotox, NPC1 prom act)
COc1cccc(CN(C)C(=O)/C=C/c2ccc(S(=O)(=O)N3CCCCCC3)cc2)c1	ELG1 DNA repair inconclusive (no result: SMN2 splice enh)
CCC(C)[C@H](NC(=O)N1CCC(C)CC1)C(=O)OC (some centres not stated)	none (no result: SMN2 splice enh)
CCOC(=O)c1c(C)[nH]c(N=Nc2ccc(C)cc2)c1C	Rab9 promoter act 1.4µM, ELG1 DNA repair inconclusive, ELG1 genotox 3.2µM, NPC1 prom act 1µM, SMN2 splice enh 13µM, FLuc counter 3.8µM
CC(C)(C)c1ccc(SCCc2cccnc2)cc1	Rab9 promoter act 3.5µM, ELG1 DNA repair inconclusive, ELG1 genotox inconclusive, NPC1 prom act 2µM, FLuc counter 5.4µM (no result: SMN2 splice enh)
COCCCN(C(=S)NC(=O)C12CC3CC(CC(C3)C1)C2)c1c(N)n(Cc2ccccc2)c(=O)[nH]c1=O	none
CCN(CC)c1ccc(/C=N/NC(=O)c2ccc3nc[nH]c3c2)c(O)c1	ELG1 DNA repair inconclusive, ELG1 genotox inconclusive, FLuc counter 13.5µM (no result: SMN2 splice enh)
Cc1cccc(-c2nc(Nc3cccc(O)c3)c3ccccc3n2)c1	ELG1 DNA repair inconclusive, FLuc counter inconclusive (no result: SMN2 splice enh)
COc1ccc(/C=N/OC(=O)Nc2ccccc2)cc1[N+](=O)[O-]	ELG1 DNA repair inconclusive, FLuc counter 15µM
Cc1cc(C)c2c(N)c(C(=O)c3cccc(Cl)c3)sc2n1	ELG1 DNA repair 26µM
O=S1(=O)N=C(Nc2ccc(N3CCOCC3)cc2)c2ccccc21	SMN2 splice enh inconclusive, FLuc counter 13.5µM
CCN(CC(=O)Nc1ccc(NC(C)=O)cc1)C(=O)COc1ccccc1Cc1ccccc1	none (no result: SMN2 splice enh)
CCCCc1ccc(-c2nc(N)n[nH]2)cc1	Rab9 promoter act 1.6µM, ELG1 DNA repair inconclusive, ELG1 genotox inconclusive, NPC1 prom act 3.2µM, SMN2 splice enh 6.3µM, FLuc counter 6µM
CCOc1ccc(NC(=O)c2cc(S(=O)(=O)N3CCN(c4ccccc4F)CC3)ccc2F)cc1	none (no result: Rab9 promoter act, ELG1 DNA repair, ELG1 genotox, NPC1 prom act, SMN2 splice enh)
CCOC(=O)N1CCN(c2ccc(C(=O)CC)cc2F)CC1	ELG1 DNA repair inconclusive
Cn1c(NCc2cccc(Br)c2)nc2ccccc21	ELG1 DNA repair inconclusive, ELG1 genotox inconclusive
COC(=O)c1[nH]c2ccc(F)cc2c1NC(=O)CCN1CCN(Cc2ccc3c(c2)OCO3)CC1	none
O=C(Nc1nnc(-c2ccccc2F)s1)c1cccnc1	Rab9 promoter act 2µM, ELG1 DNA repair inconclusive, ELG1 genotox inconclusive, NPC1 prom act 2.2µM, SMN2 splice enh inconclusive, FLuc counter 9.5µM
CNC(=O)/C(C#N)=C\c1cc(C)n(-c2ccc(N3CCOCC3)cc2)c1C	ELG1 DNA repair inconclusive (no result: SMN2 splice enh)
COc1ccc(-n2nc(C(=O)NCC(=O)N3CCN(c4ccccn4)CC3)c3ccccc3c2=O)cc1Cl	Rab9 promoter act inconclusive, SMN2 splice enh inconclusive, FLuc counter 3µM
O=C(NCc1ccccc1Cl)C1CCN(S(=O)(=O)N2CCCCCC2)CC1	ELG1 DNA repair 18µM
CCc1noc(C)c1C(=O)Nc1nc(-c2cc(OC)ccc2OC)cs1	ELG1 DNA repair 16µM (no result: SMN2 splice enh)
O=C(Nc1nc2cc3c(cc2s1)OCCO3)c1ccc([N+](=O)[O-])o1	Rab9 promoter act 1µM, ELG1 DNA repair inconclusive, ELG1 genotox 9.2µM, NPC1 prom act 0.891µM, FLuc counter 1.2µM (no result: SMN2 splice enh)
CN(CC(=O)Nc1cccc(F)c1)C(=O)c1ccc(-c2cccc(C(F)(F)F)c2)o1	ELG1 DNA repair 0.29µM (no result: SMN2 splice enh)
COc1ccc(/C=C/C(=O)NC2CCCCC2C)cc1 (configuration not stated)	none (no result: SMN2 splice enh)
CCOC(=O)C1CCCN(CC(=O)Nc2c(C(=O)OC)[nH]c3ccc(Br)cc23)C1 (configuration not stated)	ELG1 DNA repair 16µM (no result: SMN2 splice enh)
Nn1c(Nc2ccccc2)nc2ccccc21	Rab9 promoter act 3.98µM, ELG1 DNA repair inconclusive, ELG1 genotox inconclusive, NPC1 prom act 2.82µM, SMN2 splice enh inconclusive, FLuc counter 10.7µM
O=C(Nc1ccc(Cl)c(S(=O)(=O)N2CCOCC2)c1)C1=NN(c2ccccc2)C(=O)CC1	ELG1 DNA repair 29.1µM (no result: Rab9 promoter act, NPC1 prom act, SMN2 splice enh, FLuc counter)
CCCCOc1ccc(C(=O)Nc2ccc3c(c2)OCO3)cc1	Rab9 promoter act inconclusive, ELG1 DNA repair inconclusive, ELG1 genotox inconclusive, SMN2 splice enh inconclusive, FLuc counter inconclusive
Cc1ccc(S(=O)(=O)O/N=C2\CCCc3ccccc32)cc1	none
COc1ccccc1OCCCCn1c(C(C)O)nc2ccccc21 (configuration not stated)	ELG1 DNA repair inconclusive (no result: SMN2 splice enh)
O=C(CN1C(=O)CC(c2ccco2)Sc2ccccc21)Nc1ccc(C(F)(F)F)cc1 (configuration not stated)	none (no result: Rab9 promoter act, ELG1 DNA repair, ELG1 genotox, NPC1 prom act)
NS(=O)(=O)c1cc(C(=O)OCC(=O)Nc2ccc3c(c2)OCO3)ccc1Cl	none (no result: Rab9 promoter act, NPC1 prom act, SMN2 splice enh, FLuc counter)
COc1ccc(NC(=O)c2ccc(Cl)cc2)c[n+]1[O-]	none (no result: SMN2 splice enh)
CCCC(=O)c1ccc(N2CCC(C)CC2)c(F)c1	ELG1 DNA repair inconclusive, ELG1 genotox inconclusive, SMN2 splice enh inconclusive, FLuc counter 9.5µM
O=C(COC(=O)c1ccc(O)cc1O)c1ccc2c(c1)OCO2	NPC1 prom act inconclusive, FLuc counter 8.49µM (no result: SMN2 splice enh)
COc1cc(C2C(=O)N(C3CCCCCC3)CC(=O)N2Cc2ccccc2)ccc1OC(C)C (configuration not stated)	none (no result: Rab9 promoter act, ELG1 DNA repair, ELG1 genotox, NPC1 prom act, SMN2 splice enh)
CCOC(=O)CC1NCCc2c1[nH]c1ccc(OC)cc21 (configuration not stated)	none (no result: SMN2 splice enh)
CC(=O)Oc1ccc2c(=O)c(-c3nc4ccccc4s3)coc2c1	Rab9 promoter act 1.3µM, ELG1 DNA repair inconclusive, ELG1 genotox inconclusive, NPC1 prom act 1.3µM, SMN2 splice enh 13µM, FLuc counter 1.1µM
O=C(NC1CCCC1)c1noc2c1CCCCC2	Rab9 promoter act inconclusive, ELG1 DNA repair inconclusive, ELG1 genotox 14µM, NPC1 prom act inconclusive, SMN2 splice enh 10µM, FLuc counter inconclusive
CCOc1ccc(/C=C/C(=O)OCC(=O)Nc2cccc(S(=O)(=O)N3CCCC3)c2)cc1	FLuc counter 2.1µM (no result: SMN2 splice enh)
C#CCSc1nnc(-c2ccc(O)cc2)o1	Rab9 promoter act inconclusive, ELG1 DNA repair inconclusive, ELG1 genotox inconclusive, SMN2 splice enh inconclusive, FLuc counter inconclusive
COc1cc(CCC(=O)Nc2sccc2C#N)cc(OC)c1OC	ELG1 DNA repair 23.1µM (no result: SMN2 splice enh)
COc1cccc(/C=N\NC(=O)c2ccc(Cn3cc(Br)c([N+](=O)[O-])n3)o2)c1O	ELG1 DNA repair inconclusive, FLuc counter 10.7µM (no result: SMN2 splice enh)

Bioassay records deposited in PubChem BioAssay by National Center for Advancing Translational Sciences (NCATS).
